Reference: PubChem BioAssay (EPA / NIEHS)
Inconclusive results are not listed. Calls of active or inactive are those of the source. How the source made its calls: active means hit-call score of the fitted dose curve at least 0.9, where 1 is the maximum; inconclusive means response in the unintended direction; inactive means score below 0.9.

assay: CCTE_Shafer_MEA_dev_bursting_electrodes_number: CCTE's Neural Network Formation Assay for Number of Bursting Electrodes, Shafer Lab (AID 2284043)
Procedure: CCTE_Shafer_MEA_dev assay is conducted using Axion Biosystems 48 well microelectrode array (MEA) plates and Maestro recording system. Each well of the MEA plate contains a grid of 16 microelectrodes embedded in the culture surface. Electrically active cells, such as neurons, can be cultured over the electrodes, and electrical activity in these cells can be recorded extracellularly. The spontaneous firing of neurons is captured from each electrode on a microsecond timescale providing both temporally and spatially precise data. […] The CCTE_Shafer_MEA_dev assay uses primary cultures of rat cortical neurons. Recordings are made on days post-plating 5, 7, 9 and 12. As these cultures mature over time, neural networks develop functional activity and form cohesive networks in which electrical activity can be highly coordinated. CCTE_Shafer_MEA_dev_bursting_electrodes_number is 1 of 19 assay components of the CCTE_Shafer_MEA_dev assay. It measures the number of electrodes in a well with a burst rate of at least 1 burst (temporally-clustered group of action potential firing) every 2 minutes during a recording in a microelectrode array (MEA) using Axion Biosystems Maestro 768 channel amplifier with the AxIS adaptive spike detector. To collapse across multiple recordings made on days post-plating 5, 7, 9 and 12, the trapezoidal area-under-the-curve of the component is calculated.Data from the assay component CCTE_Shafer_MEA_dev_bursting_electrodes_number was analyzed into 1 assay endpoint. This assay endpoint, CCTE_Shafer_MEA_dev_bursting_electrodes_number, was analyzed in the negative analysis fitting direction relative to DMSO as the negative control and baseline of activity. Using a type of functional reporter, gain or loss-of-signal activity can be used to understand electrical activity.
On the day prior to culture, each well was coated thoroughly with 150 uL of 0.05% polyethyleneimine (PEI, Sigma Cat P3143) in 50 mM HEPES (Sigma Cat H7523) at a pH of 8. The plate was incubated at 37C for one hour. PEI was rinsed out with 500 uL of sterile water three times. Plates were stored at 4C until the day of culture. This culture was plated at a seeding density of 1.5 x 10^5 cells/well on a 48-well MEA plate, prepared as described above. Cells were administered via a 25 uL media/laminin ([…]; Sigma Cat L2020-1MG) drop directly onto the microelectrode array, as adding the cells with the laminin results in better attachment than pre-coating with laminin. After 2 hours, an additional 475 uL of cortical media was added and the cells returned to the incubator. Exposure starts at day 0 of plating and is continued over twelve days of network development until the experiment is terminated. Cells are fed with fresh medium on DIV 5 and 9, following the recordings on those days. The entire volume of media in the well is exchanged and any vehicle or compound treatment is renewed. Complete details are found in OP-NHEERL/ISTD/SBB/TJS/2015-03-r0 (available on request, email shafer.tim@epa.gov). Measurement of the electrical activity is non-invasive, and recordings can be made from the same plate over multiple different days of the culture. In cortical neurons, this allows for the measurement of extracellular action potentials over the period during which networks form in the MEA plate.

Compound | AC50 | outcome
CCCCCC(C)(CC)C(=O)NC (stereo unspecified) | 50 µM (active) | 
CC(C)O | 11.8 µM (active) | 
c1ccc2c(c1)ccc1c3ccccc3ccc21 |  | inactive
C[C@@H]1CCO[C@H]2Cn3cc(C(=O)NCc4ccc(F)cc4F)c(=O)c(O)c3C(=O)N12 | 1.65 µM (active) | 
Brc1cc(Br)c(Oc2cc(Br)c(Br)cc2Br)cc1Br |  | inactive
CCCCCC=C(C)C(CC)CCO (stereo unspecified) |  | inactive
BrC1CC(Br)CC(Br)CC(Br)CC(Br)CC(Br)C1 (stereo unspecified) | 5.42 µM (active) | 
[O]=[V]([OH])([OH])[OH] | 9.39 µM (active) | 
O=C1CC2(CCCC2)CC(=O)N1CCCCN1CCN(c2ncccn2)CC1 | 15 µM (active) | 
CC(CNC(=S)[S-])NC(=S)[S-].[Zn+2] (stereo unspecified) | 15 µM (active) | 
CC(C)c1nn(C(=O)NC(C)(C)C)c(=O)n1N |  | inactive
c1cc2c3c(c1)ccc1cccc(c13)C2 |  | inactive
Cc1[nH]n(C)c(=O)c1C(=O)c1ccc(C(F)(F)F)cc1S(C)(=O)=O |  | inactive
C[C@@H]1CC[C@@H](C(C)(C)O)[C@H](O)C1 |  | inactive
CC(=O)N[C@@H](CC(=O)O)C(=O)O |  | inactive
CCc1ccccc1 |  | inactive
